Data as given in PubChem BioAssay (NCI).
About 83,000 compounds went through this panel and 20% of them were active in at least one assay; those are over-represented in the sample as a whole.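 Cell lines were cultured in 96-well plates, exposed to a single compound concentration, and assessed for percent growth 48 hours later.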 A number with no mark means an inactive call. Active and inactive are the calls of the source. The calls were made as follows: active = growth percent below 10; inactive = the rest.

Experiments:
Experiment in all cases: NCI-60 one-dose screen, 48 h (100 = growth as untreated, 0 = no growth, -100 = all killed)
Conditions in all cases: 10 µM unless noted
HT29 colon = system: HT29 colon
SNB-75 CNS = system: SNB-75 CNS
SNB-19 CNS = system: SNB-19 CNS
U251 CNS = system: U251 CNS
PC-3 prostate = system: PC-3 prostate
SK-MEL-5 melanoma = system: SK-MEL-5 melanoma
UACC-62 melanoma = system: UACC-62 melanoma
LOX IMVI melanoma = system: LOX IMVI melanoma
SK-MEL-2 melanoma = system: SK-MEL-2 melanoma
SK-MEL-28 melanoma = system: SK-MEL-28 melanoma

Row | SMILES | growth (HT29 colon) | growth (SNB-75 CNS) | growth (SNB-19 CNS) | growth (U251 CNS) | growth (PC-3 prostate) | growth (SK-MEL-5 melanoma) | growth (UACC-62 melanoma) | growth (LOX IMVI melanoma) | growth (SK-MEL-2 melanoma) | growth (SK-MEL-28 melanoma)
1 | CN(C)c1ccc(-c2c(NC(C)(C)C)nc3c(OCCc4ccccc4)cccn23)cc1 | 10.2% | 48.4% | 19.3% | 13.6% | 0.316% (active) | -69.4% (active) | 35.1% | 11.5% | 25.3% | –
2 | COc1cc(-c2nc3ccc(-c4nnc(SCC(=O)Nc5ccc(C(C)=O)cc5)o4)cc3[nH]2)cc(OC)c1OC | 108% | 96.6% | 100% | 103% | 93.3% | 102% | 93.2% | – | 115% | 103%
3 | C=CCn1c(SCC(=O)c2ccccc2)nnc1-c1c[nH]c2ccccc12 | 112% | 96.4% | 98.3% | 107% | 89.1% | 96.6% | 81.5% | – | – | 105%
4 | O=C1Nc2ccc(Cl)cc2/C1=C/c1ccc(OCC(=O)c2ccc(Br)cc2)cc1 | 103% | 75.7% | 89.7% | 98.3% | 81.8% | 96.9% | 83.4% | 108% | 113% | –
5 | O=C1/C(=C/C2=Cc3ccccc3OC2)SC(=S)N1c1ccc(F)cc1 | 118% | 100% | 93.2% | 94.9% | 115% | 100% | 97.4% | 92.5% | 120% | –
6 | O=C(N/N=C/c1cccs1)c1[nH]c2ccc(Br)cc2c1-c1ccccc1 | -23.3% (active) | 31.4% | 32.3% | 19.1% | 26.1% | -36.7% (active) | 43% | – | 20.3% | 60.7%
7 | COc1cc(/C=C/C(=O)c2ccc(Cl)cc2)ccc1Oc1nc(NCCO)nc(N2CCOCC2)n1 | 111% | 97.8% | 99.3% | 94% | 95.3% | 99.7% | 93.9% | – | – | 108%
8 | Cc1cc2nc3c4cc(Cl)ccc4n(CC(=S)NCCN(C)C)c3nc2cc1C | -32% (active) | -19.1% (active) | 4.89% (active) | -54.8% (active) | -30.1% (active) | -10.3% (active) | -67.1% (active) | – | 70.7% | -91.3% (active)
9 | CN(C)c1ccc(/C=c2\sc3nc4ccccc4n3c2=O)cc1 | 107% | 105% | 99.3% | 102% | 106% | 101% | 96.5% | – | 118% | 103%
10 | CN(C)CCCNc1c2ccccc2nc2c1oc1ccc(Cl)cc12 | -34% (active) | 37.5% | 43.3% | 33.4% | 47.2% | 47.9% | 52.1% | – | 70.8% | 43.8%
11 | COc1ccc(-c2cc(C(=O)N=Nc3c(O)[nH]c4ccccc34)c3ccccc3n2)cc1OC | 102% | 92% | 97.9% | 95.3% | 91.6% | 97.3% | 91.5% | – | – | 98.1%
12 | COc1ccc(C(=O)/C=C/c2ccc(Oc3nc(NCCO)nc(N4CCOCC4)n3)c(OC)c2)cc1 | 35% | 89.6% | 69.3% | 43.1% | 80% | 95.2% | 70.3% | – | 101% | 97.3%
13 | CCN1CCN(S(=O)(=O)c2oc(-c3ccc(Cl)cc3)nc2C#N)CC1 | 2.82% (active) | 87.5% | 95.8% | 96.6% | 87.4% | 95.2% | 88.7% | – | 104% | 53.5%
14 | Clc1ccc2c(NCCCN3CCOCC3)c3oc4ccc(Cl)cc4c3nc2c1 | 33.5% | 79.6% | 69.6% | 44.1% | 60.8% | 74.2% | 98.7% | – | 122% | 80.4%
15 | Cc1ccccc1NC(=O)/C=C/c1ccc(OCCOc2ccc3c(C)cc(=O)oc3c2)cc1 | 96.7% | 84.1% | 86.4% | 85.8% | 95.8% | 92.6% | 91.6% | 88.5% | 103% | –
16 | Clc1ccc2oc3c(NCCCn4ccnc4)c4ccccc4nc3c2c1 | -35.2% (active) | 42.1% | 51% | 11.6% | 55.4% | 78% | 45.2% | – | 110% | 59%
17 | COc1ccc(/C=C2\SC(=Nc3cc(C)[nH]n3)NC2=O)cc1 | 107% | 95.2% | 90.8% | 98.1% | 81% | 95.7% | 90.6% | – | 121% | 85%
18 | O=C(N/N=C/c1ccc([N+](=O)[O-])s1)c1[nH]c2ccc(Br)cc2c1-c1ccccc1 | -22.4% (active) | 26.2% | 27.1% | 9.11% (active) | 26.5% | -76.6% (active) | 17.6% | – | -19.4% (active) | 38.5%
19 | COc1cc(/C=C/C(=O)c2ccc(F)cc2)ccc1Oc1nc(NCCO)nc(N2CCOCC2)n1 | 53.5% | 92.2% | 69.4% | 44.1% | 70.8% | 82.1% | 57.2% | – | 93.9% | 91.3%
20 | C[C@@H]1CN(c2ccc3ncc(C#Cc4cncc(C(=O)Nc5ccc(CN6CCN(C)CC6)c(C(F)(F)F)c5)c4)n3n2)C[C@H](C)O1 | -65.8% (active) | -79.3% (active) | -4.76% (active) | -97.9% (active) | 0.777% (active) | -94.5% (active) | -65.9% (active) | -87.7% (active) | -89.7% (active) | –
21 | Cc1nc(-c2cc3ccccc3oc2=O)ccc1C(=O)/C=C/c1ccccn1 | 2.1% (active) | 56.3% | 71.6% | 8% (active) | 68.2% | 95.9% | 71.1% | -84.5% (active) | 108% | –
22 | CS(=O)(=O)c1ccc(-c2nc3ccccn3c2C=Nc2ccc(Cl)cc2)cc1 | 75.7% | 77.9% | 89.1% | 91.9% | 57.8% | 68.6% | 24.5% | – | 107% | 74.3%
23 | O=C1Nc2cc(Cl)ccc2/C1=C\c1ccc(OCc2ccc([N+](=O)[O-])cc2)cc1 | 76.8% | 57.5% | 91% | 81.6% | 59.4% | 84.4% | 67.8% | 65.8% | 101% | –
24 | CCCCN1C(=O)/C(=c2\sc3n(c2=O)C2C(NN=3)N(CC)C(=O)N2CC)c2cc(Cl)ccc21 (stereo not given) | 88.4% | 69.1% | 90.8% | 65.4% | 71.2% | 66% | 47.5% | 75.6% | 79.9% | –
25 | COc1cccc(N2CCN(c3ncnc4c3[nH]c3ccc(F)cc34)C[C@@H]2C)c1 | 5.69% (active) | -59% (active) | -12% (active) | -31.5% (active) | -42.3% (active) | -90.9% (active) | -70.8% (active) | – | -94.9% (active) | -26.8% (active)
26 | CN1C(=O)N(c2ccccc2)C2N=C(N/N=C/c3ccccc3)SC21 (stereo not given) | 3.18% (active) | -13.5% (active) | 53% | 15.8% | 33% | 5.76% (active) | 44.4% | – | – | 61.3%
27 | Cc1cccc(/C=C/c2nn3c(-c4ccco4)nnc3s2)c1 | 104% | 100% | 94.1% | 99.1% | 103% | 92% | 94% | – | 112% | 97.3%
28 | N#Cc1c(-c2ccc(Cl)cc2)nc(SCc2ccc([N+](=O)[O-])cc2)nc1N1CCNCC1 | -71.9% (active) | 28.1% | 51.8% | -95.9% (active) | -1.75% (active) | 43.6% | 12.5% | – | – | 8.08% (active)
29 | COc1ccc(C(=O)/C=C/c2ccc(OCc3ccc(C)cc3)c(OC)c2)cc1OC | 68.8% | 72% | 69.8% | 49.9% | 55.9% | 64.5% | 54.5% | – | 94.3% | 82.3%
30 | Clc1ccc2c(OCCCN3CCOCC3)c3oc4ccccc4c3nc2c1 | 25.2% | 43.5% | 41.9% | 36.2% | 50.7% | 42.7% | 33.6% | 12.9% | 78.2% | –
